31 molecules from PubChem BioAssay AID2546 (National Center for Advancing Translational Sciences (NCATS), 2010) can be followed below.

The campaign covered roughly 310,000 compounds. About 11,000 (3.5%) were called active. Not shown: some 8% with an inconclusive outcome. This excerpt belongs to a sample that is enriched for actives. Values without a mark were called inactive. The call rests on the fitted dose curve; in most records, active means well fitted inhibition curve with a large enough effect; inconclusive means small, poorly fitted or top-dose-only effect, or effect the other way; inactive means flat fitted curve, though single readings scatter.
On the % scale 0 is the no-effect control and ±100 the full control effect; potency means the concentration at half of the fitted maximal effect.

A short description of this assay: VP16 counterscreen qHTS for inhibitors of ROR gamma transcriptional activity.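 Further: Gal4-VP16 expression switched on by copper sulfate through the metallothionein promoter; nearly all actives have a fitted effect of over 50% in size.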 As to conditions: Drosophila S2 Gal4-VP16 UAS-luciferase, luminescence, 20 h; series mostly up to 53.6 µM; activity, negative = inhibition: at the top concentration. Background: The purpose of a counterscreen is to sort out artefacts and off-target activity.
Consider `CCOc1ccc(CCNC(=O)CCc2nnc3ccc(N4CCCC4)nn23)cc1OCC`, for which the “activity, negative = inhibition” value is -1.18%.

`O=C(N/N=C/c1ccc([N+](=O)[O-])o1)c1cn(-c2ccccc2)nc1-c1ccc(F)cc1`: the “activity, negative = inhibition” value was 0.475%.

In the case of `Cc1ccccc1CCNC(=O)C1CCC(=O)N(Cc2ccc(Cl)cc2)C1` (stereo unspecified), the “activity, negative = inhibition” value is -3.56%.

For `CCS(=O)(=O)N1Cc2ccccc2CC1C(=O)Nc1nc2ccc(F)cc2s1` (stereo unspecified), the Potency is 11.2 µM (active).

On to `O=C(OCc1ccc(Br)cc1)c1cccc(-c2nnc(-c3ccccc3)o2)c1`, for which the “activity, negative = inhibition” value was -23.9%.

In the case of `O=C(NC1CCCCCCC1)c1cccs1`, the “activity, negative = inhibition” value was -16.3%.

Consider `O=C(CCCO)N/N=C/c1cc(Br)ccc1O`, for which the Potency is 12.6 µM (active).

With `COc1ccc(C(=O)NC(=S)Nc2ccc(N3CCCC3)cc2)cc1OC`, the Potency is 0.891 µM (active).

On to `O=C(NCCCc1ccccc1)C(=O)c1c[nH]c2ccccc12`, for which the “activity, negative = inhibition” value is 12.6%.

With `O=C(Nc1ccccc1C(F)(F)F)N1CCCC1c1cccnc1` (stereo unspecified), the “activity, negative = inhibition” value was -1.56%.

For `Cc1cc(C(=O)NC2CCCc3c2cnn3-c2cccc(C)c2C)c(C)o1` (stereo unspecified), the “activity, negative = inhibition” value is -96.4%.

As for `CCc1cc(-c2n[nH]c(=S)n2CC(C)C)cs1`, the Potency was 11.2 µM (active).

In the case of `CCN(C(=O)c1cc([N+](=O)[O-])ccc1NCc1cccnc1)c1ccccc1`, the “activity, negative = inhibition” value was -7.93%.

Turning to `Cc1nn(C(C)(C)C)c(OC(=O)CC(C)C)c1S(=O)(=O)c1ccccc1`, the “activity, negative = inhibition” value was 5.08%.

With `O=c1c2ccccc2nc2n1C1(CCCCC1)Cc1ccccc1-2`, the “activity, negative = inhibition” value was 6.09%.

Take `COc1ccc2cc(C(=O)NCC3CCCO3)[nH]c2c1` (stereo unspecified): the “activity, negative = inhibition” value was 5.86%.

As to `Cn1c(CNC(=O)c2ccccc2F)nnc1SCc1ccc(F)cc1`, the “activity, negative = inhibition” value was -1.58%.

On to `CCSc1nc2sc3c(c2c(=O)[nH]1)CC(C)(C)OC3`, for which the “activity, negative = inhibition” value is 1.94%.

Take `CCn1c(/C=N/NC(=O)c2ccc(OC)cc2)nc2ccccc21`: the “activity, negative = inhibition” value was -93%.

For `CCCN1CCC(=O)N(C(CSc2ccc(OC)cc2)Cc2ccccc2)CC1` (stereo unspecified), the “activity, negative = inhibition” value is 5.75%.

On to `O=C(c1ccco1)N1CCN(C(=O)c2cc(-c3ccccc3F)no2)CC1`, for which the “activity, negative = inhibition” value is 28.8%.

As to `COc1cccc(-c2nc3n(n2)C(c2ccccc2Cl)C(C(N)=O)=C(C)N3)c1` (stereo unspecified), the “activity, negative = inhibition” value is -5.08%.

For `COc1ccc(-c2c(C)cc3oc(=O)cc(-c4ccccc4)c3c2C)cc1F`, the “activity, negative = inhibition” value was 6.07%.

With `COc1ccc(-c2cc(=O)oc3cc(OC(C)C(=O)Nc4ccc(CN5CCOCC5)cc4)ccc23)cc1` (stereo unspecified), the “activity, negative = inhibition” value is -8.27%.

Take `CS(=O)(=O)Nc1cccc(C2=NN(C(=O)c3cccc(F)c3)C(c3cccs3)C2)c1` (stereo unspecified): the “activity, negative = inhibition” value is 8.13%.

Turning to `Cc1cnc(CNc2nc(-c3cccnc3)nc3ccccc23)cn1`, the “activity, negative = inhibition” value was 3.82%.

In the case of `CCOc1ccc(C(=O)COC(=O)c2ccc(-n3cnnn3)cc2)cc1`, the “activity, negative = inhibition” value was 0.0156%.

As to `Cc1cc(C)n(CCNS(=O)(=O)c2ccc(Cl)cc2)n1`, the “activity, negative = inhibition” value was -13.8%.

Consider `CCNC(=O)CCc1nc(-c2ccc(C(C)(C)C)cc2)no1`, for which the Potency is 2.51 µM (active).

Turning to `Cn1sc(NC(=O)c2ccccc2)nc1=O`, the “activity, negative = inhibition” value was 1.42%.

Regarding `COc1cc(C(=O)NC(=S)NCc2ccco2)cc(OC)c1OC`, the Potency was 6.31 µM (active).
